High-throughput results (PubChem BioAssay)
Only some compounds are listed: those with a hit (about 9.2% of all), similar ones and a draw of the others.
HttQ103 aggreg: reduces HttQ103-GFP aggregates in PC12 cells | PC12 HttQ103-GFP aggregates, Acumen cytometry, 40 h | Potency, µM (top dose mostly 46.1 µM), inactives show top-dose activity change, negative = inhibition, hits mostly inhibitors | 220,000 compounds, 1.1% hits | AID 1688; active = well fitted curve in the direction sought with a large enough effect; inconclusive = small, poorly fitted or top-dose-only effect, or another doubt; inactive = no such curve, though single readings can be large; an effect the other way counts as inactive or inconclusive; also: % is scaled to controls: 0 for no effect and ±100 for the full control effect; nearly all actives have a fitted effect of over 60% in size
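Quantitative HTS on tebufenozide-induced (100 nM) PC12 cells stably expressing polyQ103 Huntingtin exon 1–GFP. Reduction of bright GFP aggregates, detected by laser scanning cytometry after lysis, identified actives across the titration.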
HTT cytoprotect: cytoprotection in Huntington HTT-Q103 PC12 cell model; PC12 HTT-Q103 induced, cytoprotection, ATP luminescence, 40 h; Potency, µM (highest dose often 56.4 µM), for inactives: cytoprotection (ATP increase), usual class: activators; 230,000 compounds, 0.14% hits; AID 1471; active = well fitted curve in the direction sought with a large enough effect; inconclusive = small, poorly fitted or top-dose-only effect, or another doubt; inactive = no such curve, though single readings can be large; an effect the other way counts as inactive or inconclusive; also: % of control where 0% means no effect; nearly all actives have a fitted effect of over 45% in size
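ATP quantification (ATPlite) reports survival of PC12 cells in which tebufenozide, 100 nM final, switches on Htt exon 1 with 103 glutamines linked to GFP; compounds are titrated.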
KDM4E inh: inhibitors of human JMJD2E histone demethylase; B2RXH2; JMJD2E catalytic domain, FDH-coupled NADH fluorescence (FDH is formaldehyde dehydrogenase); Potency, µM (top dose mostly 57.1 µM), for the others: top-dose activity change, negative = inhibition, most hits filed as inhibitors; 230,000 compounds, 1.6% hits; AID 2147;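 also: 0% = wells with enzyme and -100% = buffer wells without enzyme; nearly all actives have a fitted effect of over 50% in size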
Target sequence (B2RXH2 1-337 limits assumed): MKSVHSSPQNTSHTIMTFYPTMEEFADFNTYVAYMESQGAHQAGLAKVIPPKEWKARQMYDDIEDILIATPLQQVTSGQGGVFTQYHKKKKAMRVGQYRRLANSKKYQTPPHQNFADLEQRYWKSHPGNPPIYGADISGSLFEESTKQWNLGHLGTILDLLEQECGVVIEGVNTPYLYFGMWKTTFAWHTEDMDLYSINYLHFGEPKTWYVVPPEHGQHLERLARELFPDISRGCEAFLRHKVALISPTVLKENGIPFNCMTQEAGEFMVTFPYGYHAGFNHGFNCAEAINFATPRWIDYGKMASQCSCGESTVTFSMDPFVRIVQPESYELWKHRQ
HPGD block: HPGD (human) dehydrogenase inhibition | P15428 | purified HPGD, NADH fluorescence kinetic, PGE2 substrate | Potency, µM, inactives show at the highest dose activity change, negative = inhibition, most hits filed as inhibitors | 150,000 compounds, 4.3% hits | AID 894; also: % is scaled to controls: 0 for no effect and ±100 for the full control effect
Target sequence (P15428 whole entry, looked up): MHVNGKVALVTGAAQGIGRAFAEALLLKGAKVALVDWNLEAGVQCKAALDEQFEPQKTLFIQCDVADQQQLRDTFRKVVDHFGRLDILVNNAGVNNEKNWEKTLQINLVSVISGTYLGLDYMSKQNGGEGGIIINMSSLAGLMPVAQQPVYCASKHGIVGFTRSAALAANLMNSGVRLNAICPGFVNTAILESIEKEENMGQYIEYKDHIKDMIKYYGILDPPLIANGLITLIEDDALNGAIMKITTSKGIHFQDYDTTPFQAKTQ
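NADH formation kinetics: reaction with 30 uM PGE2 and 1 mM NAD+ (final), 20 nM enzyme, Tris-HCl pH 8 with Tween 20, after 15 min compound preincubation at room temperature. Fluorescence change, last versus first of five reads.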
ALDH1A1 inh: blocks purified human ALDH1A1 activity | Purified ALDH1A1, NADH fluorescence, propionaldehyde substrate | Potency, µM (series often up to 75.3 µM), for the others: at the top dose activity, negative = inhibition, most hits filed as inhibitors | 220,000 compounds, 7.3% hits;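 also: plate controls were no enzyme wells and a reference inhibitor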
Lamin A splicing: changes lamin A minigene splicing in HeLa cells. AID 1487. HeLa LMNA splicing GFP/RFP minigene ratio, 48 h. Potency, µM (series often up to 46.1 µM), for inactives: top-dose ratio change, negative = inhibition, most hits filed as inhibitors. 200,000 compounds, 0.01% hits; active = well fitted inhibition curve with a large enough effect in the signal ratio, with a control signal flat, not every such curve was filed as active; inconclusive = small, poorly fitted or top-dose-only effect, or effect the other way, or a change in a side signal; the % refers to the signal ratio; also: % is scaled to controls: 0 for no effect and ±100 for the full control effect
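Read-out is the ratio of GFP to DsRed2 object intensity, acquired by 488 nm laser-scanning cytometry on HeLa lamin A-EGFP minigene reporter cells. Compound incubation 48 hrs at 37 °C in Opti-MEM with 2% FBS; DMSO 0.5% final.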
* hit, by the source's call; ? = inconclusive; / = no result shown; [ ] = another dose, or the depositor's remark. Unless noted, calls follow the shape of the dose curve; as a rule, active = well fitted inhibition curve with a large enough effect (not every such curve was filed as active); inconclusive = small, poorly fitted or top-dose-only effect, or another doubt; inactive = no such curve, though single readings can be large or run the other way. Potency is read from the fitted curve at half-maximal effect.

SMILES	HttQ103 aggreg	HTT cytoprotect	KDM4E inh	HPGD block	ALDH1A1 inh	Lamin A splicing
CN(C)CCn1c(C(=O)Nc2ccccc2)cc2ccccc21	3.2µM*	38%	5%	/	24%	2%
CCNC(=S)N1CCN(CC)CC1	3%	-26%	?	/	-11%	3%[46 µM]
Cc1cc(C)cc(-n2c(C)cc(/C=N/NC(=O)c3ccncc3)c2C)c1	15%[9.22 µM]	-30%	?	/	?	-8%[46 µM]
Cc1ccc(C(=O)n2nc(C)c(S(=O)(=O)N3CCOCC3)c2C)cc1	/	/	/	/	/	-7%[46 µM]
CC1=C(C(=O)OCC2CCCO2)C(c2cccc(O)c2)NC(=O)N1 (centres undefined)	3%[9.22 µM]	-19%	2%	3%	-4%	7%
COCCNC(=O)c1ccc(CS(=O)(=O)c2ccc(C)cc2)o1	-13%	-11%[0.074 µM]	3%	-5%	6%	5%
O=C(O)CCCN=CC1=C(O)C(C(=O)c2ccccc2)CCC1=O (centres undefined)	-9%	-7%[10 µM]	0%	-4%	?	-5%
CC(C)NC(=O)c1onc(CSc2ccc(F)c(F)c2)c1C(=O)O	4%	11%	?	-21%	22µM*	-6%[0.0737 µM]
O=C(CON=C1c2ccccc2-c2ccccc21)NC12CC3CC(CC(C3)C1)C2	11µM*	-6%[10 µM]	?	?	?	?
COc1ccc(NC(=O)c2cc3c(=O)n(C)c4cc(Cl)ccc4c3s2)cc1Cl	/	/	/	/	/	2%[46 µM]
COc1ccc(S(=O)(=O)NC2CCCCC2)cc1-n1cnnn1	-10%[9.22 µM]	7%[10 µM]	-2%	/	1.6µM*	-19%[46 µM]
COc1cc(N2CCCC2)ccc1C=O	5%[9.22 µM]	-2%[10 µM]	-12%	/	13µM*	7%[46 µM]
CCCn1c(SCC(=O)N2CCc3ccccc3C2)nc2c1c(=O)n(C)c(=O)n2C	-8%	-5%[10 µM]	3%	-2%	-9%	7%
COc1ccc(C(=O)c2cc3c(cc2[N+](=O)[O-])OCCO3)cc1	-23%	-10%	2%	/	?	/
S=C(NCCN1CCOCC1)Nc1cccc2ccccc12	3.5µM*	-15%[10 µM]	?	-19%	-7%	-7%
O=C(NCCc1ccccc1)c1ccc(Cn2c(SCc3ccccc3)nc3cccnc32)cc1	/	/	/	/	/	3%[46 µM]
O=C(O)c1ccc(N/N=C/c2ccc(C(F)(F)F)cc2)cc1	20%	7%[10 µM]	-13%	/	?	-2%[46 µM]
O=C(O)CS(=O)CC(=O)NCc1cccc(C(F)(F)F)c1 (centres undefined)	19%	-11%	-11%	/	2%	/
O=C1c2c(O)cccc2Cc2cccc(O)c21	-25%	18%	-9%	-23%	25µM*	?
O=C1CCCCC1c1cccc2ccccc12 (centres undefined)	/	/	2%	0%	10%	/
Cc1ccc(NC(=O)COC(=O)CC2CCCC2)cc1Cl	28%	-17%[10 µM]	-2%	/	22µM*	-18%[46 µM]
COc1ccc(C(=O)N2CCCC(c3ccccc3)=N2)cc1	-1%	6%[10 µM]	-7%	/	?	0%[46 µM]
COc1ccc2c(c1)[N+](=O)C(/C(C)=N/NC(N)=S)=C(C)[N+]2=O	/	/	/	-19%	3.2µM*	/
COC(=O)c1ccc(N2C(=O)CC(N3CCN(C(=O)c4ccco4)CC3)C2=O)cc1 (centres undefined)	9%	5%[10 µM]	2%	-1%	13µM*	-9%
O=C(/C(=C/O)N=Nc1ccccc1)c1cccs1	-12%	12%[10 µM]	-2%	/	10µM*	10%[46 µM]
SMILES	HttQ103 aggreg	HTT cytoprotect	KDM4E inh	HPGD block	ALDH1A1 inh	Lamin A splicing
CCOc1ccc(NCC(=O)c2ccc(C)cc2)cc1	11µM*	-221%	-14%	/	3.2µM*	2%[46 µM]
Cc1ccccc1-c1ncc(CN2CCC(CO)(CCCc3ccccc3)CC2)cn1	4%[9.22 µM]	0%[10 µM]	6%	/	?	/
Clc1ccccc1-c1nnc2sc(-c3ccc4c(c3)OCO4)nn12	-30%	24%[1.9 µM]	?	?	?	-19%
O=C(O)CC12CC3CC(C1)CC(n1ncc(NCc4ccccc4)c(Cl)c1=O)(C3)C2	8%[9.22 µM]	26%[10 µM]	4%	/	/	/
CC(=O)Oc1ccccc1-n1c(C)nc(=O)c(-c2ccccc2)c1C	-5%[9.22 µM]	7%[10 µM]	-1%	/	/	/
CCC(C)(C)NC(=O)Cc1ccc(C)cc1	10%[9.22 µM]	-5%	3%	14µM*	-6%	8%
CC1CCC(N2CC(=O)N(C3CCCC3)C(c3ccc(Cl)cc3)C2=O)CC1 (centres undefined)	/	/	/	/	/	10%[46 µM]
Cn1c(SCc2nc3ccccc3[nH]2)nnc1-c1ccccn1	4%	-13%	2%	1%	8%	0%
O=C(N1CCCCCC1)N1CCN(S(=O)(=O)c2ccccc2)CC1	-11%[9.22 µM]	18%	3%	-6%	6.3µM*	6%
COC(=O)c1ccc(Cn2nc([N+](=O)[O-])c(Br)c2C)cc1	-4%[9.22 µM]	-11%[10 µM]	-3%	/	/	/
CCOc1ccc(NC(=S)NNC(=O)c2cc(Br)ccc2Cl)cc1	?	/	-10%	/	13µM*	/
Clc1ccc(C2=NNC(=NCc3ccccc3)SC2)cc1	29%	1%[10 µM]	6%	/	10µM*	/
O=C(NC1CCN(Cc2ccccc2)C1)c1ccc(Cc2nc3ccccc3[nH]2)cc1 (centres undefined)	/	/	/	-5%	3%	/
COc1cccc(C(=O)N2CCCc3ccccc32)c1	-6%	14%	11%	-8%	-12%	19%
Cc1sc2ncnc(SCC(=O)NC(C)(C)C)c2c1C	1%[9.22 µM]	-6%[10 µM]	-3%	/	-2%	/
CCCC[C@H]1C[C@@H]1[C@@H]1N(C(C)=O)[C@H](c2cccc(OC)c2)CC12CC2	/	0%	4%	-10%	-9%	/
CCC1(c2ccccc2)NC(=S)N(c2ccc(C)cc2)N1 (centres undefined)	1%	-66%	?	/	?	/
COc1ccc2c(c1)N(CC[C@H]1CCCCN1C)c1ccccc1S2	/	-5%[10 µM]	/	-8%	10%[13.5 µM]	/
COc1ccc(OCC(=O)N2CCN(C(=O)c3ccco3)CC2)cc1	22%	-11%	2%	-9%	10µM*	16%
Cc1nnc(SCc2cc([N+](=O)[O-])cc3c2OCOC3)[nH]c1=O	-3%[9.22 µM]	-2%[10 µM]	-8%	/	?	/
